These compounds were tested on Plasmodium falciparum (assay: GSK_TCMDC: Inhibition of Plasmodium falciparum 3D7 in whole red blood cells, using parasite LDH activity as an index of growth. Test compounds present at 2uM).
Type: functional

| Compound | Inhibition |
| --- | --- |
| CN(C)CCOc1cc(NC(=O)Nc2ccc(-c3ccccc3)cc2Cl)ccc1I | 100% |
| Cl.c1ccc(Oc2ccc(Nc3ccnc4c(-c5ccccn5)cccc34)cc2)cc1 | 100% |
| O=CO.Oc1ccccc1CNCc1ccc(-c2cnc(N3CCCC(c4ccccc4)C3)nc2)cc1 (stereo not given) | 99% |
| COc1cc2nc(NCCc3ccccc3)nc(NC(C)c3ccccc3)c2cc1OC (stereo not given) | 99% |
| c1ccc(C2=NN=C(c3ccccn3)C3C4CC(C23)C2C3CC(c5ccccc53)C42)nc1 (stereo not given) | 98% |
| CNC(=O)c1cc(F)c(F)cc1Nc1nc(Nc2cccc(CS(C)(=O)=O)c2)ncc1Cl.O=CO | 91% |
| c1ccc2[nH]c(Nc3ccc(Nc4nc5ccccc5[nH]4)cc3)nc2c1 | 98% |
| CCNC(=O)c1cc(S(=O)(=O)N2CCN(c3ccccn3)CC2)cs1 | 97% |
| CC(C)c1ccc(CN2CCC(NC(=O)c3ccc(-c4cccc(Cl)c4)s3)CC2)cc1.O=C(O)C(F)(F)F | 82% |
| CNC(=O)C(C)N(c1ccc(Cl)cc1)c1nc(C(C)(C)C)cs1 (stereo not given) | 99% |
| COc1ccccc1N1CCN(c2cccc(F)c2C#N)CC1 | 85% |
| Cn1nc(-c2ccccc2F)c2cc(C(=O)Nc3cccnc3)sc21 | 92% |
| O=C(COc1ccc(F)cc1)NC1CCN(c2ccnc3cc(Cl)ccc23)C1.O=C(O)C(F)(F)F (stereo not given) | 100% |
| CCOc1c(N2CCN(CCCCNC(=O)c3ccc(NC(=O)c4ccc(Cl)cc4)cc3)CC2)ccc2ccccc12.Cl | 100% |
| COc1ccc(CCN(C)CCCCc2ccc(NC(=O)c3cccc4c(=O)c5cc(F)ccc5sc34)cc2)cc1OC | 96% |

— ChEMBL document CHEMBL1157539, “Thousands of chemical starting points for antimalarial lead identification” (Nature, 2010)
